Assay [1] can be described thus: AP1 Signaling Pathway (AID 357; active = well fitted curve in either direction with a large enough effect, not every such curve was filed as active;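 also: ME-180 reporter cells stimulated with EGF at its EC50 level; % is scaled to controls: 0 for no effect and ±100 for the full control effect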). An outline of the steps: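 Modulation of EGF-driven AP-1 transcription was assessed with a beta-lactamase reporter in ME-180 cells. Compound and EC50 EGF were co-incubated 5 hours at 37 °C before 2.5-hour CCF4 loading at room temperature and dual-emission reading.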
The target of assay [2] is Cytochrome P450 1A2 (Homo sapiens) (UniProt P05177). The experiment in a line: p450-cyp1a2 (AID 410; calls by dose curve; also: potency is read from the fitted curve at half-maximal effect;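 as to activity change, negative = inhibition: -100% = full effect of reference inhibitor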). An outline of the steps: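 Luminescent readout of luciferin formed from Luciferin-ME by human CYP1A2; data normalized against complete inhibition by 57 uM furafylline. Enzyme 20nM, substrate 100uM at Km, 100mM KPO4 buffer, 60 min reaction at room temperature.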
The nature of assay [3]: NFAT Signaling Pathway (AID 444; active = well fitted curve in either direction with a large enough effect, not every such curve was filed as active;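 also: carbachol stimulus at about its EC50 of 1 µM final; % is scaled to controls: 0 for no effect and ±100 for the full control effect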). The note with it: Jurkat NFAT-bla M1, carbachol, beta-lactamase ratio, 5 h; at 17.2 µM (top of the series) unless noted. An outline of the steps:
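Jurkat cells carrying an NFAT-driven β-lactamase reporter and co-transfected muscarinic M1 receptor were treated with compound plus carbachol (1 uM final, an EC50 level) for 5 h at 37 °C. CCF4 loading followed for 1 h at RT; 460/530 nm ratio gave %activity.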

Assay [4] can be described thus: Stat Signaling Pathway (AID 446; active = well fitted curve in either direction with a large enough effect, not every such curve was filed as active;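 also: ME-180 cervical cancer cells given 40 pM IL-6 alongside compound; SIE-controlled beta-lactamase reporter measured as 460/530 nm FRET emission ratio; % is scaled to controls: 0 for no effect and ±100 for the full control effect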). An outline of the steps:
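Screening format detects activators and inhibitors alike: ME-180 SIE-bla cells stimulated at 40 pM IL-6 for 5 hrs with compound, then dual-emission beta-lactamase read at 405 nm excitation.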

Assay [5] concerns the target Mitogen-activated protein kinase 10 (Mus musculus) (UniProt Q61831). The experiment in a line: JNK3 AlphaScreen Assay (AID 530; active = well fitted curve in either direction with a large enough effect, not every such curve was filed as active;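 also: kinase came from lysate of stimulated human HepG2 cells; signal reports phosphorylation of biotinylated GST-cJun 1-79 at Ser73 with 10 µM ATP; % is scaled to controls: 0 for no effect and ±100 for the full control effect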). The gist of the method:
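Inhibitors reduce antibody binding to phosphorylated biotin-cJun, lowering AlphaScreen luminescence. Lysates from HepG2 cells pre-activated by IL-1beta plus TNF-alpha supplied JNK3; compounds were titrated.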

Assay [6] deals with 3',5'-cyclic-AMP phosphodiesterase 4B (Homo sapiens) (UniProt Q07343). The experiment in a line: qHTS Assay for Inhibitors of PDE-IV (AID 607; active = well fitted activation curve with a large enough effect in the main read-out, with a control signal flat, not every such curve was filed as active; also: % of control where 0% means no effect). An outline of the steps:
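The readout is membrane depolarisation from a cAMP-sensing CNG channel, detected with a potential dye at ex 535/em 590. Cells were HEK293-derived (endogenous PDE-IV) at 1000 cells/well, titrated up to 22.9 uM final.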

A short description of assay [7]: qHTS Assay for Lipid Storage Modulators (AID 1519; calls by dose curve). The settings on record: Drosophila S3 cells, BODIPY lipid droplet/cell ratio, laser cytometry, cells loaded with oleic acid; for activity change, negative = inhibition: at 25.7 µM (top of the series). The gist of the method: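 Cells seeded at 5,000 per well were treated with compounds over a concentration series and loaded with oleic acid (400 uM, as added). Lipid droplet fluorescence (488 nm excitation, 500-530 nm channel) was read by laser-scanning cytometry and normalized to 20 uM Triacsin C.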

The target in assay [8] is Ubiquitin carboxyl-terminal hydrolase 1 (Homo sapiens) (UniProt O94782). The experiment in a line: Inhibitors of USP1/UAF1: Pilot qHTS (AID 504865).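 Also: rhodamine fluorescence freed from ubiquitin-rhodamine substrate followed over time; top concentration of the series differs between compounds; % is scaled to controls: 0 for no effect and ±100 for the full control effect; nearly all actives have a fitted effect of over 35% in size.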 An outline of the steps: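 1nM USP1/UAF1 + cpd, 15 min RT; start w/ Ub-Rho 150nM final; kinetic FL 480/540 nm, 6 reads q60 s. Buffer 50mM HEPES pH 7.8, 0.5mM EDTA, 1mM TCEP, 0.01% Tween-20, 0.1 mg/ml BSA.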
Assay [9] concerns the target Luciferin 4-monooxygenase (Photinus pyralis) (UniProt P08659). The experiment in a line: Biochemical firefly luciferase enzyme assay for NPC (AID 624030).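 Also: purified P. pyralis luciferase at 10 nM with luciferin and ATP substrate; 0% = DMSO and -100% = full luciferase inhibition by PTC124 control; nearly all actives have a fitted effect of over 70% in size.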 An outline of the steps: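 Counter-screen for direct inhibition of the luciferase enzyme by approved-drug library compounds, run at 10 nM enzyme in 50 mM Tris acetate (final). Luminescence was read within 5 min of enzyme-buffer addition and normalized to PTC124 versus DMSO (0%).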

A short description of assay [10]: S16 Schwann cell viability assay (CellTiter-Glo assay) (AID 624031).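 Also: cellular ATP luminescence as a viability measure; plate controls were DMSO-treated cells for no effect and cell-free wells for full effect; nearly all actives have a fitted effect of over 70% in size.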 An outline of the steps:
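Native S16 Schwann cells (rat), serum-containing medium, overnight attachment then 24 h drug exposure at 37 °C/5% CO2. CellTiter-Glo ATP signal; normalized to cell-free and vehicle wells.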

Assay [11] can be described thus: qHTS profiling for inhibitors of Plasmodium falciparum proliferation (AID 504749).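 Also: 0% = DMSO vehicle and full inhibition = artemisinin control; nearly all actives have a fitted effect of over 60% in size.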 The settings on record: P. falciparum in erythrocytes, SYBR Green DNA, 72 h, at 12.8 µM (top of the series). The gist of the method: (§1)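 Parasite proliferation within erythrocytes, 72 h exposure. Endpoint: SYBR Green I fluorescence after overnight lysis at room temperature. Controls: 0.29 uM artemisinin, DMSO.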

The subject of the next assay is C2A. The assay is described as above. The settings on record: P. falciparum in erythrocytes, SYBR Green DNA, 72 h; series mostly up to 12.8 µM. An outline of the steps: as §1
In another assay the test system is CP191. Described as above. The note with it: P. falciparum in erythrocytes, SYBR Green DNA, 72 h; series mostly up to 12.8 µM. The gist of the method: as §1
The subject of another assay is CP256. Described as above. The note with it: P. falciparum in erythrocytes, SYBR Green DNA, 72 h; series mostly up to 12.8 µM. An outline of the steps: as §1
For a further assay, the system named is CP262. The assay is described as above. The settings on record: P. falciparum in erythrocytes, SYBR Green DNA, 72 h; series mostly up to 12.8 µM. An outline of the steps:
as §1

A further assay has as its system JCK. The assay is described as above. The note with it: P. falciparum in erythrocytes, SYBR Green DNA, 72 h; series mostly up to 12.8 µM. The gist of the method:
as §1

In the next assay the test system is SC27B. The assay is described as above. The note with it: P. falciparum in erythrocytes, SYBR Green DNA, 72 h; series mostly up to 12.8 µM. The gist of the method:
as §1

The target of assay [12] is Glucocorticoid receptor (Homo sapiens) (UniProt P04150). The experiment in a line: GR-GFP Redistribution (AID 450;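 active = compounds whose dose series gives a full or clear partial fitted curve of increased nuclear translocation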; also: potency is read from the fitted curve at half-maximal effect). The settings on record: U2OS GR-GFP nuclear translocation, laser cytometry, 2 h.
Assay [13] has the same target. The experiment in a line: GR-EFC Redistribution (AID 451; calls by dose curve; also: potency is read from the fitted curve at half-maximal effect). The note with it: CHO-K1 GR-EFC translocation, beta-gal luminescence, 2 h. The gist of the method: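 CHO-K1 cells stably expressing nuclear-localized β-gal enzyme acceptor and GR fused C-terminally to the enzyme donor fragment; ligand-driven nuclear translocation restores β-gal by complementation. Compounds titrated up to 46 uM final, 2 h at 37 °C; luminescence read.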

In another assay the test system is CP268. The experiment in a line: qHTS profiling for inhibitors of Plasmodium falciparum proliferation (AID 504749).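 Also: 0% = DMSO vehicle and full inhibition = artemisinin control; nearly all actives have a fitted effect of over 60% in size.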 The note with it: P. falciparum in erythrocytes, SYBR Green DNA, 72 h; series mostly up to 12.8 µM. The gist of the method: as §1
The mark [14] stands for this setting: measured here: cell count channel max response.
[15] abbreviates: measured here: lipid channel max response.

Records with an inconclusive call do not appear. Calls of active or inactive are those of the source. Unless noted, calls follow the shape of the dose curve; as a rule, active = well fitted curve in the direction sought with a large enough effect; inconclusive = small, poorly fitted or top-dose-only effect, or another doubt; inactive = no such curve, though single readings can be large; an effect the other way counts as inactive or inconclusive. A value given as a limit tells only on which side of the number the result lay.

Sequence of Luciferin 4-monooxygenase (Photinus pyralis) (P08659 whole entry, looked up): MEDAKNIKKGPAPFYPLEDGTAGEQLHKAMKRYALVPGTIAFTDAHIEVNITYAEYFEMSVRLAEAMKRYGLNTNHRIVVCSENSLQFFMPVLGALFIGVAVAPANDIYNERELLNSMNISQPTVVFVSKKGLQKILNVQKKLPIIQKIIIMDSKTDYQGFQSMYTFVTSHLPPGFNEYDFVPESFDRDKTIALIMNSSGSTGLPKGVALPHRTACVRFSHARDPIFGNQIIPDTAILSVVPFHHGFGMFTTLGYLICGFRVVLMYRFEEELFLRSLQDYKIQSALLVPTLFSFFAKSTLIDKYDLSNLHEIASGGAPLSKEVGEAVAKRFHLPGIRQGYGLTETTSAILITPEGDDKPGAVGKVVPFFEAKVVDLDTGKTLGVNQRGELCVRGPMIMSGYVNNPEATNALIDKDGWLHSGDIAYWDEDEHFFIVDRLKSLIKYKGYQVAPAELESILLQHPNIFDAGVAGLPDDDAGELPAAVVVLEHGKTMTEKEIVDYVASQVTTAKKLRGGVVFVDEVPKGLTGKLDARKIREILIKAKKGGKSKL
Sequence of Ubiquitin carboxyl-terminal hydrolase 1 (Homo sapiens) (O94782 whole entry, looked up): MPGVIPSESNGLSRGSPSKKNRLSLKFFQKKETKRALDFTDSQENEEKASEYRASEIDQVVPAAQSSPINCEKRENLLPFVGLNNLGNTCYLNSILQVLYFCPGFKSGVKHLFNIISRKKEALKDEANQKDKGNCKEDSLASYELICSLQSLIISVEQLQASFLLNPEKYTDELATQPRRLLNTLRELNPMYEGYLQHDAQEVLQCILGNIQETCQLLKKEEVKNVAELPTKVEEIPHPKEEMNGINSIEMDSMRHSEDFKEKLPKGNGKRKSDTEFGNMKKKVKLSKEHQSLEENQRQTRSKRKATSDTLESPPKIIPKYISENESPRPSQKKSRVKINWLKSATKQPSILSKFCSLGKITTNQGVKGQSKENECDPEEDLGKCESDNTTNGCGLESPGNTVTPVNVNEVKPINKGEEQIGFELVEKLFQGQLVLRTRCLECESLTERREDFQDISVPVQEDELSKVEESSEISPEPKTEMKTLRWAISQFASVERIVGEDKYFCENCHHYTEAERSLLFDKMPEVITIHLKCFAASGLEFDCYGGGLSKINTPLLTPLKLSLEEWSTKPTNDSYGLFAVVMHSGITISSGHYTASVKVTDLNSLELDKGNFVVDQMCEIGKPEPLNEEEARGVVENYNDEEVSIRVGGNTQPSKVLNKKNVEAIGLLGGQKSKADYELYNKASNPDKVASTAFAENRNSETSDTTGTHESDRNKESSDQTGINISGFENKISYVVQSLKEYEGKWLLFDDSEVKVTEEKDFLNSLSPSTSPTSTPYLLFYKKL
Sequence of Cytochrome P450 1A2 (Homo sapiens) (P05177 whole entry, looked up): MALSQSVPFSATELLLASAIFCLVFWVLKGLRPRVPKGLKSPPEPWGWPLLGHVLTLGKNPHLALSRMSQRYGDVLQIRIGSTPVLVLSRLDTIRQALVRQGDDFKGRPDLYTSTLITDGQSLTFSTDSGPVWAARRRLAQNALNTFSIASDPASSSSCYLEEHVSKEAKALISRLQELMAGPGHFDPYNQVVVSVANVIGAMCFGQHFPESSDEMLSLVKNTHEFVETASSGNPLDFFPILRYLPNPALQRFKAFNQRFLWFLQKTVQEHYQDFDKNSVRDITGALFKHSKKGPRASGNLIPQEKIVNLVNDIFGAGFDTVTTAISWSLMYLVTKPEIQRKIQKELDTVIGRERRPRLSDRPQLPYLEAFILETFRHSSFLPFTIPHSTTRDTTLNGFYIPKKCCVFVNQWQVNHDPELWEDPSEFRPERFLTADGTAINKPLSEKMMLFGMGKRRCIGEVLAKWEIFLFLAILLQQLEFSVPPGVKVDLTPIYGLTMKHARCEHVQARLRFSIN
Sequence of 3',5'-cyclic-AMP phosphodiesterase 4B (Homo sapiens) (Q07343 whole entry, looked up): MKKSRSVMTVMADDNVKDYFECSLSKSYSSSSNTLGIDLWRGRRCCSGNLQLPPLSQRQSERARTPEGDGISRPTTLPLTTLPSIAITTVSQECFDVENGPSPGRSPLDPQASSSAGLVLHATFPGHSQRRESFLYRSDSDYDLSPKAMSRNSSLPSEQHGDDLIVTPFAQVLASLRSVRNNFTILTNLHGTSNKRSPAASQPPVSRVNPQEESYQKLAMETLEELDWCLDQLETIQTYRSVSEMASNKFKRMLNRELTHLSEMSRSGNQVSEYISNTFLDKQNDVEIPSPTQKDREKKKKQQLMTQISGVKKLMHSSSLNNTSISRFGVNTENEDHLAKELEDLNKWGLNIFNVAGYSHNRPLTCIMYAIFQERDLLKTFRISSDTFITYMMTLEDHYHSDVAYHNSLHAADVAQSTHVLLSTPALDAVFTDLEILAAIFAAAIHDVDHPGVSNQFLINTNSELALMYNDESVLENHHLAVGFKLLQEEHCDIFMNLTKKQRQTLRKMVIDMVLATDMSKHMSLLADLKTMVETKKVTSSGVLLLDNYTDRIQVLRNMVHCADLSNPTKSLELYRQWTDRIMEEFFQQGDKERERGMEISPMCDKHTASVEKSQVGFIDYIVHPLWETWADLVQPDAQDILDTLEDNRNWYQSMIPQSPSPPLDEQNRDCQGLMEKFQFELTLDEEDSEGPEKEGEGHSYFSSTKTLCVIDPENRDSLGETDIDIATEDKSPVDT
Sequence of Glucocorticoid receptor (Homo sapiens) (P04150 whole entry, looked up, the tested form may be a part): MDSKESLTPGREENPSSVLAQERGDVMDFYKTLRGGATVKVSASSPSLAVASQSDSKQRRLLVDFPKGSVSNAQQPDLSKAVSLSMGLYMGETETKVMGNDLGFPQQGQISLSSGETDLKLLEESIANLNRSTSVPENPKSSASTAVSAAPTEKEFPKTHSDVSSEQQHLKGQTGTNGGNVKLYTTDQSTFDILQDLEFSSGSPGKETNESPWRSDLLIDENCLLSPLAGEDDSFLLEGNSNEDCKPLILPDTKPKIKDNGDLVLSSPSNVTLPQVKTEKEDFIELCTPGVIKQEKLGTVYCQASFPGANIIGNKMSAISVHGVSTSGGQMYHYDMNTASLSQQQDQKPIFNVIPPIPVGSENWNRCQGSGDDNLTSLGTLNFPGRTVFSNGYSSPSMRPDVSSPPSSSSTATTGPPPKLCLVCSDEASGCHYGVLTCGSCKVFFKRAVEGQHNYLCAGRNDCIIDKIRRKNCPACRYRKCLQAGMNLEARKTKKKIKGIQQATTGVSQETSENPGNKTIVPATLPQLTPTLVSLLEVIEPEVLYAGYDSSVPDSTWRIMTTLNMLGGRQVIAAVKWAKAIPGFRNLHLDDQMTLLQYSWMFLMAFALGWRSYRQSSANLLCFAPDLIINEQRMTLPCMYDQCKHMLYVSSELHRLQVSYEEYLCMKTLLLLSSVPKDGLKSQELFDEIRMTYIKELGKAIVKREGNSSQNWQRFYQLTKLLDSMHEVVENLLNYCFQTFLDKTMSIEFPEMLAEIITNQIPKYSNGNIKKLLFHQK

For `C=CC1=C(C(=O)O)N2C(=O)[C@@H](NC(=O)/C(=N\OCC(=O)O)c3csc(N)n3)[C@@H]2SC1`, the compound was classed as inactive in [1], in [4], in [6] and in assay [10]. The Potency result (in assay [2]; in assay [5]; in [8]; in [9]; with C2A; in the assay with CP191) was “inactive” in each case. In addition, the Potency entry in the assay on CP256, in the assay with CP262, in the assay on JCK and with SC27B was “inactive” throughout. For the same compound, the figures for the activity change, negative = inhibition in assay [3] and in assay [7] were -1.88% (inactive) and 0.264% (inactive), respectively. The max response in assay [7] (setting [14]) worked out at 6.88%; in assay [7] (setting [15]) it was 9.17%. Besides, the activity, negative = inhibition was -8.61% (inactive) in assay [11] (parasite line A) and -5.96% (inactive) in [11] (parasite line B).
Regarding `CO[C@]1(NC(=O)Cc2cccs2)C(=O)N2C(C(=O)O)=C(COC(N)=O)CS[C@H]21`, the outcome in assay [1], in [4] and in [6] was inactive. In addition, the Potency entry in assay [2], in [5] and in [8] was “inactive” each time. In addition, the figures for the activity change, negative = inhibition in assay [3] and in assay [7] were 3.7% (inactive) and 2.57% (inactive), respectively. Moreover, the values for the max response in assay [7] (setting [14]) and in assay [7] (setting [15]) were -2.6% and 0.943%, respectively.
Regarding `C[C@H](N[C@@H](C)COc1ccccc1)[C@H](O)c1ccc(O)cc1`, the compound was classed as inactive in assay [1] and in [10]. For the same compound, the Potency in assay [2] is 5.01 µM (active); in [12], > 20.6 µM (inactive); in assay [13], > 20.6 µM (inactive). In addition, the activity change, negative = inhibition is -9.06% (inactive) in [3] and 0.23% (inactive) in [7]. Besides, the Potency result (in [5]; in assay [8]; in [9]; in the assay on C2A; in the assay on CP191; with CP256) was “inactive” each time. In addition, the Potency entry with CP262, in the assay on CP268, in the assay with JCK and in the assay with SC27B was “inactive” throughout. The max response is -4.01% in assay [7] (setting [14]) and -3.47% in assay [7] (setting [15]). Besides, the activity, negative = inhibition in [11] (parasite line A) was 2.67% (inactive); in assay [11] (parasite line B) it was 10.2% (inactive).
For `CC(C)NC[C@H]1CCc2cc(CO)c([N+](=O)[O-])cc2N1`, the result in assay [1], in [4], in assay [6] and in [10] was inactive. For the same compound, the Potency in [2] is 10 µM (active); in [12], > 20.6 µM (inactive); in [13], > 20.6 µM (inactive). Also, the Potency result (in assay [5]; in [8]; in assay [9]; with C2A; in the assay with CP191; in the assay on CP256) was “inactive” throughout. The Potency entry with CP268, in the assay with JCK and in the assay with SC27B was “inactive” each time. In addition, the activity change, negative = inhibition in assay [7] was -3.1% (inactive). In addition, the max response in assay [7] (setting [14]) is -10%; in [7] (setting [15]), -14.1%. Also, the results for the activity, negative = inhibition in assay [11] (parasite line A) and in assay [11] (parasite line B) were 7.96% (inactive) and 12.7% (inactive), respectively.
As for `CNC[C@H](O)[C@H](O)[C@H](O)[C@H](O)CO`, the compound was called inactive in [1], in assay [4] and in assay [6]. Moreover, the Potency entry in assay [2], in [5] and in assay [8] was “inactive” throughout. Further, the figures for the activity change, negative = inhibition in assay [3] and in [7] were 3.99% (inactive) and -1.7% (inactive), respectively. Further, the max response is -11% in [7] (setting [14]) and -14.3% in assay [7] (setting [15]).

Values taken from PubChem BioAssay (NCATS).
